# Experimental data reported in the supplement of paper PMC10849652.
# Of roughly 8,800 targets only a part is listed; those with a hit were picked by preference. About 0.5% of all pairs of compound and target were hits. Unmarked numbers belong to inactive results.
# Compound: CCn1cc(-c2ccnc3[nH]c(-c4cccc(CN(C)C)c4)cc23)c(-c2ccc(NC(=O)N(C)C)cc2)n1
# Assay: log2 fold change, soluble protein after heating vs DMSO (PISA); higher = thermal stabilisation; K562 lysate, 10 uM; active = over 0.2 and 3.5 SD of the protein, either way, in both replicates (recomputed)
# Outline: (§1)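 K562 pellets were dounce-homogenised in PBS pH 7.4 containing 1 mM MgCl2, and the crude extract, at 1 mg/mL protein, was exposed to 10 μM compound for 30 min. Aliquots were heated for 3 min across 48°C-58°C, pooled, brought to 0.5% NP-40 at 4°C and spun at 21,000xg for 90 min, with the supernatant taken as soluble protein. TMTpro 16plex LC-MS/MS with equalised channel sums quantified that protein. Values are log-two fold changes in thermal stability relative to solvent controls, taken from duplicates.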
# UniProt P53671, sequence (P53671 whole entry, looked up): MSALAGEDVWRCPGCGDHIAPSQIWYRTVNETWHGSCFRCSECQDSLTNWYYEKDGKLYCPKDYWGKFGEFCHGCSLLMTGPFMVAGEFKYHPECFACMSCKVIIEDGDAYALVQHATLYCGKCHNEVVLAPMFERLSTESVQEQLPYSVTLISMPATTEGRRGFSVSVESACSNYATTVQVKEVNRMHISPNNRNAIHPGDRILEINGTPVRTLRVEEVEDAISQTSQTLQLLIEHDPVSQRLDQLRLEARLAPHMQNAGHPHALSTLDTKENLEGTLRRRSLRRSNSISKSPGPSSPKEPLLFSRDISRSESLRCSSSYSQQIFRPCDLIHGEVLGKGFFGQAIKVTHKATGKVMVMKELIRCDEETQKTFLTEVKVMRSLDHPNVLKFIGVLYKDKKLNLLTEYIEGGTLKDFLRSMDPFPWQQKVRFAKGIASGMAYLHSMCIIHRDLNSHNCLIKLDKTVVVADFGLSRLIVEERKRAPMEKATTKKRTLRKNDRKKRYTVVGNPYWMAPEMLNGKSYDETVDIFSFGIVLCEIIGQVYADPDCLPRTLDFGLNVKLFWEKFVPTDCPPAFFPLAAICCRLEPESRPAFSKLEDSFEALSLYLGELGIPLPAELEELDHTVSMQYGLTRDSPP
# UniProt Q96IZ6, sequence (Q96IZ6 whole entry, looked up): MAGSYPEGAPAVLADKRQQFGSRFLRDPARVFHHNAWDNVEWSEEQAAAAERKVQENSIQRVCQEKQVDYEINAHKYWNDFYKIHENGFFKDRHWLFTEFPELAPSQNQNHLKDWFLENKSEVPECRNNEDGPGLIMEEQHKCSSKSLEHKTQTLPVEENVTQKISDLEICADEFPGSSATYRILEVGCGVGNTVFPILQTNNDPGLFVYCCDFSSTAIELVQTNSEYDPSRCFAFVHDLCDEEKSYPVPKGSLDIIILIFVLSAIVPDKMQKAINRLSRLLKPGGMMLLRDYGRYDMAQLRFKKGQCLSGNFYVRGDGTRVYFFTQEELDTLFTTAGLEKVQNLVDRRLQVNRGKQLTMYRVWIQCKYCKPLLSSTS
# UniProt P40692, sequence (P40692 whole entry, looked up): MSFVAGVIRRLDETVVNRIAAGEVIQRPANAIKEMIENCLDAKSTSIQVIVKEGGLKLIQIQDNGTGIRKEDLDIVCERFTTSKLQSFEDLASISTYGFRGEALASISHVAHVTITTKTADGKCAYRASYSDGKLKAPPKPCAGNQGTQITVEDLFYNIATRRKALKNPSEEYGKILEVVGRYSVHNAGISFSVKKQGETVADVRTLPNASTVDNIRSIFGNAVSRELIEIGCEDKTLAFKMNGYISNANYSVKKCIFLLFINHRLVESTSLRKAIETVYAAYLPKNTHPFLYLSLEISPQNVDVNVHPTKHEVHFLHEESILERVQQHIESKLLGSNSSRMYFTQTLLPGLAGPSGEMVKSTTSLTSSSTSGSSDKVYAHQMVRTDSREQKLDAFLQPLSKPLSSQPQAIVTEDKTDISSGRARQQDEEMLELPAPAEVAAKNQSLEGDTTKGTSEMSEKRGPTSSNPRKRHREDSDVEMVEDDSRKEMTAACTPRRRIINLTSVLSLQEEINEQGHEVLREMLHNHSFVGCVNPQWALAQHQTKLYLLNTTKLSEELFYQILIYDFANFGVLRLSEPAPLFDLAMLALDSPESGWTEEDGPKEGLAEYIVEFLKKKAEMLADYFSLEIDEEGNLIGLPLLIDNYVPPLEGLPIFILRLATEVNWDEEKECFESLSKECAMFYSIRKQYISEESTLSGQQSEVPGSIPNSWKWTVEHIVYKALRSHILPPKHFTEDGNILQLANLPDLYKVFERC
# UniProt Q86V48, sequence (Q86V48 whole entry, looked up): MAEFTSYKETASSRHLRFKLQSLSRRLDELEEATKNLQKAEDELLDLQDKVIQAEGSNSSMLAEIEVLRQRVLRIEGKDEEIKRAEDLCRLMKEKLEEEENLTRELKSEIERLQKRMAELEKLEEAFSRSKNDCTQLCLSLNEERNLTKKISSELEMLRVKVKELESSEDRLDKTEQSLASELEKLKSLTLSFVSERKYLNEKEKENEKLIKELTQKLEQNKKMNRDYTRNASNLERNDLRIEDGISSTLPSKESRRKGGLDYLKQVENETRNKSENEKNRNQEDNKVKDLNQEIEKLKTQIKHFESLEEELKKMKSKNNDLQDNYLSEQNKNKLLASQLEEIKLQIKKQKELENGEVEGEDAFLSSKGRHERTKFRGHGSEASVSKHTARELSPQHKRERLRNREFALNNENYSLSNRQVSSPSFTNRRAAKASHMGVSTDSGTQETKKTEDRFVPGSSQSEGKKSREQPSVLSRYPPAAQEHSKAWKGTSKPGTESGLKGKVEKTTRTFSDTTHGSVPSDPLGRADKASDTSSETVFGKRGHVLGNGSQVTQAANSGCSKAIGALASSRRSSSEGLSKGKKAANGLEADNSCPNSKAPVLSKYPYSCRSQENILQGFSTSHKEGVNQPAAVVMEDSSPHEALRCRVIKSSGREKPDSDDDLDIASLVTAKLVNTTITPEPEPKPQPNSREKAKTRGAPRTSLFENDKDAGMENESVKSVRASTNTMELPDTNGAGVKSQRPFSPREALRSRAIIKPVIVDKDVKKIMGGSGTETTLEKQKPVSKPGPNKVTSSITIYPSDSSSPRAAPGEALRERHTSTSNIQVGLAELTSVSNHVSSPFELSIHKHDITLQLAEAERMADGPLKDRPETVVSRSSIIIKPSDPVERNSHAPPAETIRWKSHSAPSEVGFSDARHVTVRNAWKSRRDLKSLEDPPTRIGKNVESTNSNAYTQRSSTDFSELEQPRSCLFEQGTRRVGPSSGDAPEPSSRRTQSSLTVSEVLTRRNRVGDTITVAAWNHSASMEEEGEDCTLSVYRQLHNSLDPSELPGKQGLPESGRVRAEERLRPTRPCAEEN
# UniProt Q8WV92, sequence (Q8WV92 whole entry, looked up): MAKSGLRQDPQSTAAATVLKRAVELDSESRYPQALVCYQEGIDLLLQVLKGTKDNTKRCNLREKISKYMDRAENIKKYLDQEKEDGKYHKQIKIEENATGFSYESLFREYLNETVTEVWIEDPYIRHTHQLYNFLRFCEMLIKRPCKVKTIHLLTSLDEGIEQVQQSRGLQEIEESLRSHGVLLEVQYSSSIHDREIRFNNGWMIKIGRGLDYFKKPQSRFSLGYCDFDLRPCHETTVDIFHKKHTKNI
# UniProt Q8IVT5, sequence (Q8IVT5 whole entry, looked up): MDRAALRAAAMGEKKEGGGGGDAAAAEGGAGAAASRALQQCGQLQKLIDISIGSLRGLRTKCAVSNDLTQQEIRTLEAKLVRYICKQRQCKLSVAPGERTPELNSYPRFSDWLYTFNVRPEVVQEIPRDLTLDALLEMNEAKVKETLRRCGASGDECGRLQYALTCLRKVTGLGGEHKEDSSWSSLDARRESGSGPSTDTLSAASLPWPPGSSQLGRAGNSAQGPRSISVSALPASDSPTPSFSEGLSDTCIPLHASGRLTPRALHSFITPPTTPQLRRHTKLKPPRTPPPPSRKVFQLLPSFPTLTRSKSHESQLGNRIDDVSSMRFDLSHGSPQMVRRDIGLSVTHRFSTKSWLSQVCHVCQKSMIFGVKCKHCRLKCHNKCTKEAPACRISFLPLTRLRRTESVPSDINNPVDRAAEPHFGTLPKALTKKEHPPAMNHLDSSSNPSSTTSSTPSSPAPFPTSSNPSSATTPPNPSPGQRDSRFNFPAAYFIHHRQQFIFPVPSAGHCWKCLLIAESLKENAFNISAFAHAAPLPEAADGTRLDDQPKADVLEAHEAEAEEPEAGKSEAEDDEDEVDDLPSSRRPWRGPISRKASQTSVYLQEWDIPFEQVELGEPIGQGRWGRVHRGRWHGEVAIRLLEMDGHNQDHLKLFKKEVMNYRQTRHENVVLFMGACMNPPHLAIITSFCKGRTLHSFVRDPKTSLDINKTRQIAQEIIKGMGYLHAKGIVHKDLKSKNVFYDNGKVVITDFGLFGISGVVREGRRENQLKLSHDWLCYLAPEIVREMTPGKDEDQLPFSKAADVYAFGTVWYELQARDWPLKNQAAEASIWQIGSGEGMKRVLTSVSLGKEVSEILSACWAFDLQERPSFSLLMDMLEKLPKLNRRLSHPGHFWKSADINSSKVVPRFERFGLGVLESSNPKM
# UniProt P52732, sequence (P52732 whole entry, looked up): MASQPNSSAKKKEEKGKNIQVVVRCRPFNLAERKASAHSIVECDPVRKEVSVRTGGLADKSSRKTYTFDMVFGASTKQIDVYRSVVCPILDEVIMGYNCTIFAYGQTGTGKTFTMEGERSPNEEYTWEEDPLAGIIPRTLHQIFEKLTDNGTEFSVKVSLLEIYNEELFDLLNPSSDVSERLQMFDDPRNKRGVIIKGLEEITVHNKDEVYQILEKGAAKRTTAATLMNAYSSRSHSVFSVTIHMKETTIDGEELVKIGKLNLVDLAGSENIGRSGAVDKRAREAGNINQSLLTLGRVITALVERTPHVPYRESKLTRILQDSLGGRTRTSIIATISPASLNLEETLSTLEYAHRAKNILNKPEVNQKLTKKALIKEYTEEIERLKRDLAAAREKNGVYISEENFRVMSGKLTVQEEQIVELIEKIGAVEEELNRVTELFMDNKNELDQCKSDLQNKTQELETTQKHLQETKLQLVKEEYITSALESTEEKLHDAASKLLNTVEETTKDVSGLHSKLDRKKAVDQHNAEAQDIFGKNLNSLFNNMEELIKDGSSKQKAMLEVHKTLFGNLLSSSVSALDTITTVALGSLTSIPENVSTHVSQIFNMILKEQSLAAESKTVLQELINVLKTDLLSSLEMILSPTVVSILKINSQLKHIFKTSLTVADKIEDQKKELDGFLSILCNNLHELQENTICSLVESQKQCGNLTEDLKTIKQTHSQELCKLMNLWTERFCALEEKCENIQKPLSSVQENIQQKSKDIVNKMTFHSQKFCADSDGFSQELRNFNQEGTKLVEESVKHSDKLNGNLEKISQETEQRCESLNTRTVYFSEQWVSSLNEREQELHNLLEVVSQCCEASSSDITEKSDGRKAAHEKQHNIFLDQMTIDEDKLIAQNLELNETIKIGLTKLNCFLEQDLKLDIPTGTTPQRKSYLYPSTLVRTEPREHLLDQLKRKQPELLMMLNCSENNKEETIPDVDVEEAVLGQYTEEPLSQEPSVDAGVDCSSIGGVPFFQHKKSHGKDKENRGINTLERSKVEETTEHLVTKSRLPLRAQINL
row,Target,log2 fold change
1,MED16 (UniProt Q9Y2X0),0.177
2,LAP3 (UniProt P28838),-0.495 (active)
3,LUZP1 (UniProt Q86V48),0.108
4,KSR1 (UniProt Q8IVT5),0.187
5,LTN1 isoform 3 (UniProt O94822),0.035
6,MAP2K3 isoform 3 (UniProt P46734),0.191
7,MRPL46 (UniProt Q9H2W6),0.523 (active)
8,MCU (UniProt Q8NE86),-0.062
9,KIF14 (UniProt Q15058),-0.046
10,KIF15 (UniProt Q9NS87),0.006
11,MAP3K4 (UniProt Q9Y6R4),0.047
12,LIMS1 isoform 3 (UniProt P48059),-0.005
13,KIF11 (UniProt P52732),-0.055
14,KIFC1 (UniProt Q9BW19),-0.045
15,MAT2B (UniProt Q9NZL9),0.13
16,MFF isoform 2 (UniProt Q9GZY8),-0.234 (active)
17,KPNA2 (UniProt P52292),-0.033
18,MED8 isoform 2 (UniProt Q96G25),0.214
19,MAPK8 isoform 3 (UniProt P45983),0.013
20,MGST3 (UniProt O14880),0.286 (active)

row,Target,log2 fold change
1,KIF4A (UniProt O95239),0.013
2,MPP1 (UniProt Q00013),-0.008
3,MAP4 (UniProt E7EVA0),-0.024
4,LARS2 (UniProt Q15031),0.024
5,LIMK2 isoform 3 (UniProt P53671),0.963 (active)
6,KPNA4 (UniProt O00629),-0.318 (active)
7,MAP7D3 (UniProt Q8IWC1),-0.053
8,METTL7A (UniProt Q9H8H3),0.014
9,LYN (UniProt P07948),-0.012
10,LUC7L (UniProt Q9NQ29),0.172
11,LYSMD3 (UniProt Q7Z3D4),-0.094
12,KRR1 (UniProt Q13601),-0.006
13,METTL2A (UniProt Q96IZ6),0.06
14,MARK3 (UniProt P27448),-0.114
15,MLH1 (UniProt P40692),-0.029
16,KLC2 (UniProt Q9H0B6),-0.015
17,MCCC1 (UniProt Q96RQ3),0.139
18,MAPK3 (UniProt P27361),0
19,MITD1 (UniProt Q8WV92),-0.269

# Compound: CN1CCC(CNc2ccc3ncc(-c4cccc(OC(F)(F)F)c4)n3n2)CC1
# Assay: as above
# Outline: as §1
row,Target,log2 fold change
1,MED16 (UniProt Q9Y2X0),-0.189
2,LAP3 (UniProt P28838),0.36 (active)
3,LUZP1 (UniProt Q86V48),0.014
4,KSR1 (UniProt Q8IVT5),-0.056
5,LTN1 isoform 3 (UniProt O94822),-0.106
6,MAP2K3 isoform 3 (UniProt P46734),0.04
7,MRPL46 (UniProt Q9H2W6),-0.029
8,MCU (UniProt Q8NE86),-0.099
9,KIF14 (UniProt Q15058),0.05
10,KIF15 (UniProt Q9NS87),-0.036
11,MAP3K4 (UniProt Q9Y6R4),0.015
12,LIMS1 isoform 3 (UniProt P48059),0.045
13,KIF11 (UniProt P52732),0.018
14,KIFC1 (UniProt Q9BW19),-0.031
15,MAT2B (UniProt Q9NZL9),0
16,MFF isoform 2 (UniProt Q9GZY8),0.036
17,KPNA2 (UniProt P52292),-0.041
18,MED8 isoform 2 (UniProt Q96G25),-0.092
19,MAPK8 isoform 3 (UniProt P45983),0.055
20,MGST3 (UniProt O14880),-0.082

row,Target,log2 fold change
1,KIF4A (UniProt O95239),-0.07
2,MPP1 (UniProt Q00013),-0.034
3,MAP4 (UniProt E7EVA0),0.029
4,LARS2 (UniProt Q15031),-0.073
5,LIMK2 isoform 3 (UniProt P53671),0.023
6,KPNA4 (UniProt O00629),0.103
7,MAP7D3 (UniProt Q8IWC1),-0.006
8,METTL7A (UniProt Q9H8H3),0.081
9,LYN (UniProt P07948),0.233
10,LUC7L (UniProt Q9NQ29),-0.008
11,LYSMD3 (UniProt Q7Z3D4),0.235
12,KRR1 (UniProt Q13601),-0.026
13,METTL2A (UniProt Q96IZ6),-0.113
14,MARK3 (UniProt P27448),-0.237
15,MLH1 (UniProt P40692),-0.023
16,KLC2 (UniProt Q9H0B6),-0.069
17,MCCC1 (UniProt Q96RQ3),-0.059
18,MAPK3 (UniProt P27361),0.026
19,MITD1 (UniProt Q8WV92),-0.163
